Shown are actives, neighbours in structure and some others; about 12% of the full set was active somewhere.
WT yeast gro inh = growth inhibition of WT yeast, mitochondrial fusion screen | mitochondrial fusion phenotypic screen, WT strain | inhibition, % at 10 µM | hit rate 2.1% among 190,000 | AID 1362; in the data active means inhibition above about 58%; tested in S. cerevisiae
Lmaj promast = reduces viability of Leishmania major promastigotes. resazurin fluorescence viability. inhibition, % at 10 µM. hit rate 9% among 200,000. AID 1063; in the data active means inhibition above about 50%;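 further: promastigotes grown with compound for 44 hours at 28 °C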
ROMK primary = modulates human ROMK potassium channel activity; P48048; AID 1918; B-score at 10 µM; Tet-inducible ROMK, thallium flux fluorescence; actives lie on both sides; hit rate 2% among 130,000;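 active means signal ratio slope over the read window, or its plate-corrected B-score, at least 3 SD from the plate mean, either direction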;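 further: B-score of the F/F0 ratio slope over 7 to 12 s after thallium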
INS promoter inh = TRM-6 insulin promoter activity inhibition; TRM-6 cells (human fetal islet line), insulin promoter-eGFP reporter, imaging; reporter expression induced with tamoxifen; inhibition, % at 2 µM; hit rate 0.9% among 130,000; AID 1273;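 active means inhibition above the mean plus 3 SD, with well images judged a real hit on visual review, cut at about 60% in these data, passing the limit was not always enough; inconclusive means inhibition over the cutoff but images rejected on review; inactive means inhibition not above the cutoff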
Ins promoter up = MIN6 insulin promoter up-regulation; MIN6 insulin promoter-GFP reporter, high-content imaging; stronger effect = higher value; hit rate 0.3% among 190,000; z-score at 5 µM;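 active means z-score above 3 at 5 µM with at least 500 cells counted in the well; inconclusive means wells under 500 cells, flagged as cytotoxic or low count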
KCC2 mod = KCC2 (human) Cl- transport modulation; KCC2 cells, thallium flux FluoZin-2 fluorescence; Q9H2X9; AID 1456; hit rate 2.2% among 190,000; B-score of Tl+ flux slope (higher = more flux/activation; lower = inhibition) at 10 µM;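 active means thallium flux slope and its plate-corrected score both differing from the plate sample mean at a set confidence after two filtering rounds, in either direction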;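 further: slope of fluorescence scaled to starting intensity during 10 to 20 s after thallium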
Each line names hits and unclear results; the compound was inactive in the other large screens.

O=C(CCl)Nc1ccc(Oc2cnc3ccccc3n2)cc1	Lmaj promast 66 (no result: INS promoter inh, KCC2 mod)
CN(C)S(=O)(=O)c1ccc(N2CCCC2)c(C(=O)N2CCN(c3ccc([N+](=O)[O-])cc3)CC2)c1	none (no result: INS promoter inh)
Cc1ccc(C(C(=O)NC2CCCCC2)N(Cc2ccco2)C(=O)C2COc3ccccc3O2)o1 (stereo not drawn)	none
CCOc1ccccc1C(=O)Nc1cc(Cl)ccc1O	Lmaj promast 79.4
O=C(COC(=O)c1cc([N+](=O)[O-])ccc1NCc1ccccc1Cl)NCC(F)(F)F	none (no result: ROMK primary, INS promoter inh)
CSc1cnc2c(N)nc(N(C)C)nc2n1	Lmaj promast 58
Cc1ccc(-n2c(N)c(C#N)c(-c3ccccc3)c(C#N)c2=O)cc1	WT yeast gro inh 70
Cc1ccc(OCC(=O)NCc2cccs2)cc1	none
CCC(C)n1cnc2c(c1=O)c1nc3ccccc3nc1n2Cc1ccc(OC)cc1 (stereo not drawn)	WT yeast gro inh 65 (no result: ROMK primary)
CC(C)C1COC(c2cccn2Cc2ccccc2Cl)=N1 (stereo not drawn)	WT yeast gro inh 65.4 (no result: INS promoter inh)
CCC(C(=O)NCc1ccco1)N(C(=O)CNS(=O)(=O)c1ccccc1)C1CCCCC1 (stereo not drawn)	none (no result: Ins promoter up)
O=S(=O)(c1cnccc1N1CCN(/N=C/c2ccc(Cl)cc2)CC1)N1CCCCC1	Lmaj promast 79 (no result: ROMK primary)
COc1ccccc1OCCOCCOc1ccc(C)cc1[N+](=O)[O-]	Lmaj promast 55
NC(=O)c1cccnc1	none (no result: ROMK primary, Ins promoter up)
O=C(CSc1nc2ccccc2c(=O)n1-c1cccc(C(F)(F)F)c1)NC1CC1	none
C/C(=C\c1ccc2c(c1)OCO2)C(=O)c1c(C)cc(C)[nH]c1=O	none
O=C(Nc1ccc(S(=O)(=O)N2CCCCC2)cc1)c1ccc(CN2CCc3ccccc3C2)cc1	Lmaj promast 99.1, Ins promoter up inconclusive (no result: ROMK primary)
S=c1[nH]nc(COc2ccccc2)n1/N=C/C(Cl)=C/c1ccccc1	WT yeast gro inh 73.2, Lmaj promast 80.6 (no result: ROMK primary)
CCCS(=O)(=O)N1CCN(CC2CC3C=CC2C3)CC1 (stereo not drawn)	Lmaj promast 88.1 (no result: ROMK primary)
C=CCSc1nc2c(cnn2-c2ccc(C)c(C)c2)c(=O)[nH]1	none (no result: ROMK primary, INS promoter inh)
O=C(CSc1cccc[n+]1[O-])Nc1ccccc1Oc1ccccc1	Lmaj promast 100 (no result: INS promoter inh)
Clc1ccc(-c2csc3ncnc(N4CCc5ccccc5C4)c23)cc1	WT yeast gro inh 65 (no result: ROMK primary)
COc1ccc(NC(=O)CSc2ccccc2)c([N+](=O)[O-])c1	none
Cn1c2c(c(=O)n(C)c1=O)C(C(F)(F)F)(C(F)(F)F)N=C(c1ccc(Cl)cc1)N2	Lmaj promast 100.0, Ins promoter up inconclusive (no result: ROMK primary, KCC2 mod)
COc1ccc(C(=O)NC(C)c2nnc(SCC(=O)Nc3nc4ccccc4s3)n2C)cc1 (stereo not drawn)	KCC2 mod -4.63
Cc1nn2c(N3CCCC3)cc(C(C)C)nc2c1-c1ccccc1	Lmaj promast 87 (no result: ROMK primary, INS promoter inh)
CN(C)CC(O)COc1ccc(-c2ccc(C#N)cc2)cc1 (stereo not drawn)	Lmaj promast 98 (no result: KCC2 mod)
CC(=O)N1NC(=Nc2ccccc2)SC1(C)C	none (no result: INS promoter inh)
CCC12CN3CCN(CC(C3)/C1=N\NC(=O)c1ccc(C(C)(C)C)cc1)C2	none (no result: ROMK primary)
COc1cc(/C=C2/SC(=S)NC2=O)ccc1OS(=O)(=O)c1ccc(C)cc1	WT yeast gro inh 73, KCC2 mod 80
Cc1nn(Cc2ccc(F)cc2)c(C)c1NC(=O)c1cnn2c1NC(c1ccccc1)CC2C(F)(F)F (stereo not drawn)	Lmaj promast 73.1
O=C(Nc1nc2ccccc2n1Cc1ccccc1)c1ccc(COc2ccccc2[N+](=O)[O-])o1	none (no result: ROMK primary, Ins promoter up, KCC2 mod)
COc1ccc(-n2ncc3c(=O)n(Cc4c(F)cccc4Cl)cnc32)cc1	none (no result: INS promoter inh)
CCCCCCCCOC(=O)C[N+](C)(C)C/C=C(/C)Cl	Lmaj promast 67
CCOc1ncccc1C(=O)N1CCN(C(=O)c2ccccc2)CC1	none (no result: KCC2 mod)
O=C(Nc1cccc(S(=O)(=O)N2CCOCC2)c1)c1cn(-c2ccccc2)nc1-c1ccc(F)cc1	Lmaj promast 99 (no result: ROMK primary)
Fc1ccc(COc2ccccc2CNCc2ccncc2)cc1	Lmaj promast 98.3 (no result: ROMK primary)
CCOC(=O)c1c(CN2CCOCC2)n(C)c2cc(Br)c(O)c(CN(C)C)c12	none (no result: ROMK primary)
